Only some compounds are listed: those with a hit (about 7.6% of all), similar ones and a draw of the others.
MCF10A rereplic = A quantitative high throughput screen for small molecules that induce DNA re-replication in MCF 10a normal breast cells. MCF 10A DNA re-replication, Hoechst nuclear intensity, 48 h. Potency, µM (doses to about 46.1 µM), for inactives: top-dose activity, positive = re-replication, hits mostly activators. 2.9% of 350,000 active. AID 624296, 2012; note: potency is the fitted concentration of half-maximal effect; % of control where 0% means no effect; nearly all actives have a fitted effect of over 50% in size
KB-3-1 cytotox = qHTS assay for MDR1-selective chemotherapeutics: Primary screen using the parental adenocarcinoma cell KB-3-1; KB-3-1 viability, CellTiter-Glo ATP luminescence, 72 h; Potency, µM (titrated, usually from 46.1 µM), actives largely listed as cytotoxic; 1.4% of 400,000 active; AID 1347075, 2019; note: potency is the fitted concentration of half-maximal effect; % is set by controls: 0 for no effect and ±100 for the full control effect; nearly all actives have a fitted effect of over 60% in size
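Parental KB-3-1 adenocarcinoma cells in phenol-red-free DMEM with 10% FBS were pin-treated with compounds at several concentrations, incubated 72 h at 37 °C, and viability read by CellTiter-Glo luminescence; concentration-effect curves were fitted after normalization.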
hERG WT inh = qHTS for Inhibitors of KCHN2 3.1: Wildtype qHTS. Voltage-gated inwardly rectifying potassium channel KCNH2 (Homo sapiens), Q12809. U2OS, BacMam KCNH2, thallium flux FluxOr; active compounds read low. activity change, % at 1.84 µM. 0.37% of 340,000 active. AID 720551, 2013;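 active = maximum activity change below -70%; inconclusive = maximum activity change between -70% and -50%; inactive = maximum activity change above -50%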; note: % is set by controls: 0 for no effect and ±100 for the full control effect
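U2OS cells were transduced with wild-type KCNH2 virus (2.03 x 10^8 / mL) for 4 h at room temperature, then cultured overnight at 37 C. Thallium flux was read with FluxOr dye. Rate constants were normalized to DMSO controls.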
KB-V1 cytotox = qHTS assay for MDR1-selective chemotherapeutics: Primary screen using the drug-selected MDR subline cells KB-V1; 3.4% of 400,000 active; KB-V1 MDR cells viability, CellTiter-Glo, 72 h; Potency, µM (top dose mostly 46.1 µM), actives largely listed as cytotoxic; note: potency is the fitted concentration of half-maximal effect; % is set by controls: 0 for no effect and ±100 for the full control effect; nearly all actives have a fitted effect of over 60% in size
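qHTS viability screen in drug-selected KB-V1 MDR cells: 72 h compound treatment at 37 degrees C, ATP luminescence end point.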
SW480 rerep = A quantitative high throughput screen for small molecules that induce DNA re-replication in SW480 colon adenocarcinoma cells | 1.8% of 340,000 active | Potency, µM (titrated, usually from 46.1 µM), for inactives: at the top dose re-replication activation, usual class: activators | SW480 DNA re-replication, Hoechst DNA content imaging, 48 h; note: potency is the fitted concentration of half-maximal effect; % of control where 0% means no effect; nearly all actives have a fitted effect of over 55% in size
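SW480 cells exposed to compounds for 48 hr at 37 C, 5% CO2, then Hoechst-stained 40 min. Nuclear DNA content imaged by fluorescence scanning (405 nm excitation, 500-530 nm emission); re-replication scored as increased high-intensity nuclei.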
KCNH2 3.1 block = qHTS for Inhibitors of KCHN2 3.1: Mutant qHTS; U2OS KCNH2 3.1, thallium flux FluxOr; active compounds read low; 0.95% of 340,000 active; activity change, % (tested at about 1.8 µM);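 active = maximum activity change below -70%; inconclusive = maximum activity change from -70% to -50%; inactive = maximum activity change above -50%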;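 note: thallium influx rate constant from kinetic fluorescence after stimulation buffer; % is set by controls: 0 for no effect and ±100 for the full control effect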
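Normalized rate constant (relative to positive and negative DMSO controls) derived from a 2 min kinetic fluorescence read after stimulation; U2OS cells expressing the 3.1 isoform via virus at 1.77 x 10^8 /mL.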
An asterisk follows results filed as active; i = inactive; ? = inconclusive; . = no result given. Unless noted, calls come from the whole dose curve; as a rule, active = well fitted curve in the direction sought with a large enough effect; inconclusive = small, poorly fitted or top-dose-only effect, or another doubt; inactive = no such curve, though single readings can be large; an effect the other way counts as inactive or inconclusive.

SMILES | MCF10A rereplic | KB-3-1 cytotox | hERG WT inh | KB-V1 cytotox | SW480 rerep | KCNH2 3.1 block
N#CCC(=O)N/N=C/c1cn(Cc2cccc3ccccc23)c2ccccc12 | 5.2µM* | ? | -17 | i | 15µM* | -10
COc1cc2sc3ccc(-c4ccc(CN5CCOCC5)cc4)cc3c(=O)c2cc1OC | 6.5µM* | ? | 0 | 13µM* | 23% | -1
O=C(C[n+]1cc(-c2ccc(Br)cc2)n2c1CCCCC2)c1ccccc1 | -30% | ? | -14 | ? | -7% | 4
Cc1cccc(C)c1NC(=O)COC(=O)c1c2c(nc3ccccc13)/C(=C\c1ccc3c(c1)OCO3)CCC2 | ? | i | -4 | i | ? | 1
Cc1cccc(-n2c(SCc3cc(=O)n4ccsc4n3)nc3ccccc32)c1 | 8% | ? | 12 | 13µM* | ? | -20
CC(=O)NCCc1nc2cc(NC(=O)c3ccccc3C)ccc2n1C | 0.58µM* | i | -12 | ? | -2% | -7
CN1CCCN(C(c2ccccc2)c2ccc(Cl)cc2)CC1 (stereo not given) | ? | i | -22 | i | ? | -99*
Clc1ccc2[nH]c3c(N4CCC5(CC4)OCCO5)ncnc3c2c1 | 21µM* | 15µM* | -1 | 16µM* | ? | 8
CCCCCC(=O)NN=C1CCN(Cc2ccccc2)CC1 | -12% | i | -5 | i | -2% | -6
CCOC(=O)N1CCC(NC(=O)C2CCCN(Cc3nc(-c4cccc(C)c4)oc3C)C2)CC1 (stereo not given) | ? | i | 17 | ? | 0% | 7
CNCC(C)COc1ccccc1OCc1ccccc1 (stereo not given) | 0% | i | 0 | 21µM* | 10% | -1
c1coc(C2Nc3ccccc3C3OCCC23)c1 (stereo not given) | 6% | i | -1 | i | -4% | 6
Cc1ccc(C2C(C#N)=C(N)Oc3cc(N)ccc32)cc1 (stereo not given) | ? | i | 14 | i | 6% | 14
C=CCN1C(=O)C2C3CC(=O)C(c4ccccc43)C2C1=O (stereo not given) | 10% | i | 3 | i | 5.2µM* | -1
CCc1nc2ccc(C(=O)N(CC)CCN(C)C)cn2c1N(C)Cc1cccs1 | . | i | . | i | . | .
CCn1c(Cc2ccc(OC)cc2)nnc1SCC(=O)Nc1cccc(C(=O)OC)c1 | 12% | i | -4 | 5.2µM* | -6% | -34
N#CC1=C(N)Oc2cc(N)ccc2C1c1cc(Br)cs1 (stereo not given) | ? | 8.2µM* | 0 | ? | 16µM* | 11
COc1cccc(N2CCN(S(=O)(=O)c3ccc4[nH]c5c(c4c3)CCCC5)CC2)c1 | . | i | . | i | . | .
CCn1c(Cn2nnc(-c3ccccc3)n2)nnc1SCc1ccc(Cl)c(Cl)c1 | ? | ? | 2 | 23µM* | 21% | -5
CN1/C(=C/C(=O)C2CC2)C(C)(C)c2ccccc21 | -14% | i | -2 | i | 8% | -7
O=C(CSc1ccccc1Cl)NC1CCCc2ccccc21 (stereo not given) | -3% | i | -7 | i | -2% | 6
C(=C\c1ccccc1)/CSc1nnc(-c2cnccn2)n1Cc1ccco1 | 1% | ? | 18 | ? | -3% | -39
CCN1CCN(Cc2ccc(NC(=O)c3cc(NC(=O)c4cc(-c5ccc(OC)cc5)n[nH]4)cc(OC)c3)cc2C(F)(F)F)CC1 | 9% | i | 1 | 16µM* | 28% | -8
